Source: ChEMBL document CHEMBL2218924, “A broad activity screen in support of a chemogenomic map for kinase signalling research and drug discovery” (Biochem J, 2013)

biological target: T1, Serine/threonine-protein kinase ULK3 (Homo sapiens) (UniProt Q6PHR2); details: at 10 µM
T1 sequence (whole entry): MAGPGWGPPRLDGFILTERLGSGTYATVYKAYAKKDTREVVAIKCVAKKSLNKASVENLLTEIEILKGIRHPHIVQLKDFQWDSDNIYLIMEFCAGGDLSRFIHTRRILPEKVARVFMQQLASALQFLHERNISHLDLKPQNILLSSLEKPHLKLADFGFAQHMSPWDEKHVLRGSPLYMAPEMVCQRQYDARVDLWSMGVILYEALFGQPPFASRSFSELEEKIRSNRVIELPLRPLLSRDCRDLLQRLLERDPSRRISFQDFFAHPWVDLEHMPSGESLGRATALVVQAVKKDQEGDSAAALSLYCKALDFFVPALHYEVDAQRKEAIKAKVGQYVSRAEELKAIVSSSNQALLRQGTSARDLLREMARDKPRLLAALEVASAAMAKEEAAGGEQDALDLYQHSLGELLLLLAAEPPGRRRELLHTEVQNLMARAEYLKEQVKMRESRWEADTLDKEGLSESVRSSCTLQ

Structure (SMILES)	residual activity [%]
CO[C@H]1C[C@@H]2CC[C@@H](C)[C@@](O)(O2)C(=O)C(=O)N2CCCC[C@H]2C(=O)O[C@H]([C@H](C)C[C@@H]2CC[C@@H](O)[C@H](OC)C2)CC(=O)[C@H](C)/C=C(\C)[C@@H](O)[C@@H](OC)C(=O)[C@H](C)C[C@H](C)/C=C/C=C/C=C/1C	94
COc1cc2ncnc(Nc3ccc(O)c(Br)c3)c2cc1OC	50
COc1cc2ncnc(Nc3ccc(NC(=O)c4ccccc4)cc3)c2cc1OC	69
O=C(Nc1cccc(Nc2cc(Nc3cccc(C(F)(F)F)c3)ncn2)c1)C1CC1	94
O=C1NC(=O)/C(=C/c2ccc3c(c2)OC(F)(F)O3)S1	89
O=C1c2ccccc2-[n+]2ccc3c([nH]c4ccccc43)c21	95
Ic1cccc(CSc2nnc(-c3ccncc3)o2)c1	92
CCN(CC)CCCCN1c2ccccc2Oc2ccc(Cl)cc21	98
CO[C@H]1[C@@H](OC)C[C@H](C)[C@@H](OC)C2=CC(=O)C=C(NC(=O)/C(C)=C/C=C/[C@H](OC)[C@@H](OC(N)=O)/C(C)=C/[C@@H]1C)C2=O	92
c1ccc(-c2n[nH]c3c2oc2ccccc23)cc1	71
C[C@@H](N)[C@H]1CC[C@H](C(=O)Nc2ccncc2)CC1	68
N#CC(C#N)=C(N)/C(C#N)=C/c1ccc(O)cc1	92
O=C1Nc2ccc(Br)cc2/C1=C\c1cc2c([nH]1)CCCC2	55
CO[C@@H]1[C@H](N(C)C(=O)c2ccccc2)C[C@H]2O[C@]1(C)n1c3ccccc3c3c4c(c5c6ccccc6n2c5c31)C(=O)NC4	5
c1ccc(-c2n[nH]cc2-c2ccnc3ccccc23)nc1	98
CC(=O)O/N=C1\C(=C2\C(=O)Nc3cc(Br)ccc32)Nc2ccccc21	66
CN(C)CCCn1cc(C2=C(c3c[nH]c4ccccc34)C(=O)NC2=O)c2ccccc21	61
Nc1cccc(-c2cc3c(Oc4cccc(O)c4)ncnc3[nH]2)c1	6
CC(C)n1cnc2c(NCc3ccccc3)nc(NCCCO)nc21	90
CC(C)n1cnc2/c(=N/c3cccc(Cl)c3)nc(NCCO)[nH]c21	11

biological target: Serine/threonine-protein kinase VRK2 (Homo sapiens) (UniProt Q86Y07); details: at 1 µM;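 further: remaining VRK2 kinase activity expressed as percent of uninhibited control, measured in MOPS buffer at pH 7.0 containing EDTA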
Sequence (Q86Y07 whole entry): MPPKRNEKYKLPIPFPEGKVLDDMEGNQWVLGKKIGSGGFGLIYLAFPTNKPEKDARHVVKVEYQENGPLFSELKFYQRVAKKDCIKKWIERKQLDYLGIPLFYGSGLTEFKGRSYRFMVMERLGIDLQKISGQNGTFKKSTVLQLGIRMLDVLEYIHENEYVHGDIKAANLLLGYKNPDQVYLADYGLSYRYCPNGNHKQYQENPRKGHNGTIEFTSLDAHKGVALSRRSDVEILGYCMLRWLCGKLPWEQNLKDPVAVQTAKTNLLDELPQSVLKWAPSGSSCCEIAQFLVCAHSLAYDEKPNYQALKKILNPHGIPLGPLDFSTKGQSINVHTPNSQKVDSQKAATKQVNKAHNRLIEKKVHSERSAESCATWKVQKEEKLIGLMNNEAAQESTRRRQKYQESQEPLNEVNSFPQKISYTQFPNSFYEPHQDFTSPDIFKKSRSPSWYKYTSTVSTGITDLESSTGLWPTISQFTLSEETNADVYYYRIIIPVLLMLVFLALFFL

Structure (SMILES)	residual activity
O=Nc1c(-c2c(O)[nH]c3ccccc23)[nH]c2ccccc12	71% (inactive)
Cc1cncc2cccc(S(=O)(=O)N3CCCN(C(=O)CN)C[C@H]3C)c12	94% (inactive)
COc1cc2ncnc(N3CCN(C(=O)Nc4ccc(Oc5ccccc5)cc4)CC3)c2cc1OC	94% (inactive)
O=C1Nc2ccccc2/C1=C1/Nc2ccccc2/C1=N\OCCC(O)CO (centres undefined)	69% (inactive)
Oc1c2ccccc2c2c3c(cccc13)N=N2	78% (inactive)
COc1cccc(-c2cc(=O)c3ccccc3o2)c1N	99% (inactive)
Cc1cccc(-c2[nH]c(C(C)(C)C)nc2-c2ccc3c(c2)OCO3)n1	105% (inactive)
CNc1cc2c(Nc3cccc(Br)c3)ncnc2cn1	99% (inactive)
O=C(O)c1ccc2c3c1cccc3c(=O)n1c3ccccc3nc21	105% (inactive)
Cn1nc2c3c(cccc31)C(=O)c1ccccc1-2	92% (inactive)
CO[C@H]1C[C@@H]2CC[C@@H](C)[C@@](O)(O2)C(=O)C(=O)N2CCCC[C@H]2C(=O)O[C@H]([C@H](C)C[C@@H]2CC[C@@H](O)[C@H](OC)C2)CC(=O)[C@H](C)/C=C(\C)[C@@H](O)[C@@H](OC)C(=O)[C@H](C)C[C@H](C)/C=C/C=C/C=C/1C	97% (inactive)
COc1cc2ncnc(Nc3ccc(O)c(Br)c3)c2cc1OC	83% (inactive)
COc1cc2ncnc(Nc3ccc(NC(=O)c4ccccc4)cc3)c2cc1OC	110% (inactive)
O=C(Nc1cccc(Nc2cc(Nc3cccc(C(F)(F)F)c3)ncn2)c1)C1CC1	107% (inactive)
O=C1NC(=O)/C(=C/c2ccc3c(c2)OC(F)(F)O3)S1	112% (inactive)
O=C1c2ccccc2-[n+]2ccc3c([nH]c4ccccc43)c21	93% (inactive)
Ic1cccc(CSc2nnc(-c3ccncc3)o2)c1	92% (inactive)
CCN(CC)CCCCN1c2ccccc2Oc2ccc(Cl)cc21	126% (inactive)
CO[C@H]1[C@@H](OC)C[C@H](C)[C@@H](OC)C2=CC(=O)C=C(NC(=O)/C(C)=C/C=C/[C@H](OC)[C@@H](OC(N)=O)/C(C)=C/[C@@H]1C)C2=O	108% (inactive)
c1ccc(-c2n[nH]c3c2oc2ccccc23)cc1	99% (inactive)
C[C@@H](N)[C@H]1CC[C@H](C(=O)Nc2ccncc2)CC1	96% (inactive)
N#CC(C#N)=C(N)/C(C#N)=C/c1ccc(O)cc1	100% (inactive)
CO[C@@H]1[C@H](N(C)C(=O)c2ccccc2)C[C@H]2O[C@]1(C)n1c3ccccc3c3c4c(c5c6ccccc6n2c5c31)C(=O)NC4	99% (inactive)
c1ccc(-c2n[nH]cc2-c2ccnc3ccccc23)nc1	95% (inactive)
CC(=O)O/N=C1\C(=C2\C(=O)Nc3cc(Br)ccc32)Nc2ccccc21	99% (inactive)
CN(C)CCCn1cc(C2=C(c3c[nH]c4ccccc34)C(=O)NC2=O)c2ccccc21	119% (inactive)
Nc1cccc(-c2cc3c(Oc4cccc(O)c4)ncnc3[nH]2)c1	100% (inactive)
CC(C)n1cnc2c(NCc3ccccc3)nc(NCCCO)nc21	95% (inactive)
CC(C)n1cnc2/c(=N/c3cccc(Cl)c3)nc(NCCO)[nH]c21	71% (inactive)
